Source: PubChem BioAssay (NCI)
Compounds without any hit were thinned out: in the full panel of roughly 83,000, 20% have a hit.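 Plates (96-well) were seeded with cells, treated with compound at one concentration, and incubated for 48 hours before percent growth was determined.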 Unmarked numbers belong to inactive results. Active and inactive are the calls of the source. Rule for the calls: active = growth percent below 10; inactive = the rest.

Experiments:
Assay in all cases: NCI-60 one-dose screen, 48 h (100 = growth as untreated, 0 = no growth, -100 = all killed)
Conditions in all cases: 10 µM unless noted
NCI-H23 lung = system: NCI-H23 lung
NCI-H226 lung = system: NCI-H226 lung
NCI-H322M lung = system: NCI-H322M lung
HOP-62 NSCLC = system: HOP-62 NSCLC
NCI-H460 lung = system: NCI-H460 lung
HOP-92 NSCLC = system: HOP-92 NSCLC
NCI-H522 lung = system: NCI-H522 lung
A549/ATCC NSCLC = system: A549/ATCC NSCLC
786-0 renal = system: 786-0 renal
COLO 205 colon = system: COLO 205 colon

Row | SMILES | growth (NCI-H23 lung) | growth (NCI-H226 lung) | growth (NCI-H322M lung) | growth (HOP-62 NSCLC) | growth (NCI-H460 lung) | growth (HOP-92 NSCLC) | growth (NCI-H522 lung) | growth (A549/ATCC NSCLC) | growth (786-0 renal) | growth (COLO 205 colon)
1 | N#Cc1ccc(OC(=O)Nc2cc(Cl)cc(Cl)c2)cc1 | -10.3% [100 µM] (active) | 1.99% [100 µM] (active) | -3.43% [100 µM] (active) | -13.7% [100 µM] (active) | 0.999% [100 µM] (active) | -35.9% [100 µM] (active) | -31.1% [100 µM] (active) | 4.72% [100 µM] (active) | 9.34% [100 µM] (active) | -85.9% [100 µM] (active)
2 | CCNC(=O)OCCc1c2ccccc2nc2ccccc12 | 111% | 106% | 108% | 109% | 108% | 13.4% | 94.3% | 101% | 112% | 124%
3 | CCCCOC(=O)c1ccccc1O | 108% | 105% | 112% | 110% | 113% | 111% | 125% | 113% | 109% | 115%
4 | COc1cc(OC)c(NC(=O)C(Sc2nc(C)cc(C)c2C#N)c2ccccc2)cc1Cl (stereo not given) | 96.6% | 102% | 106% | 65.5% | 110% | 80.9% | 82.1% | 92.6% | 73.6% | 104%
5 | CNc1ccccc1C(N)=O | 99% | 103% | 97.3% | 95.9% | 108% | 110% | 98.1% | 97.4% | 101% | 115%
6 | O=C(NC(=S)N1CC=CCC1)c1ccccc1 | 107% | 104% | 116% | 109% | 113% | 104% | 77.3% | 103% | 111% | 118%
7 | CN(C)c1ccc(O)c2c1CC1CC3C(N(C)C)C(=O)C(C(N)=O)=C(O)C3(O)C(=O)C1=C2O (stereo not given) | 51.1% | 71% | 38.7% | 55% | 29.1% | 21.7% | 35.6% | 21.3% | 45.3% | 56.3%
8 | CCN(CC)c1ccc2nc3ccc(N=Nc4ccc(N(C)C)cc4)cc3[n+](-c3ccccc3)c2c1 | -64.9% (active) | -36.9% (active) | 25.2% | -87.9% (active) | -66.4% (active) | -14.6% (active) | -44.9% (active) | 3.32% (active) | -56.8% (active) | -89.9% (active)
9 | Cc1cc2c3ccc(C)[n+](C)c3ccc2n1C | 23.3% | 80.9% | 99.5% | 33.8% | 61.7% | 44.4% | 49.7% | -0.921% (active) | 53.4% | 10.7%
10 | O=C(O)c1ccc([N+](=O)[O-])cc1S(=O)(=O)O | 104% | 104% | 113% | 107% | 105% | 119% | 101% | 97.2% | 102% | 112%
11 | Cc1ccccc1CC(N)C(=O)O (stereo not given) | 98.2% | 115% | 98.6% | 103% | 109% | 92.3% | 112% | 107% | 107% | 114%
12 | O=C(O)c1cccc(-n2ncc(Cl)c(Cl)c2=O)c1 | 107% | 101% | 117% | 100% | 101% | 112% | 36% | 102% | 109% | 117%
13 | Cc1cc(Cl)cc(Cc2cc(Cl)cc(C)c2O)c1O | 0.327% (active) | 92.3% | 18.1% | 56.8% | 6.76% (active) | -33% (active) | -7.46% (active) | 29% | 14.9% | 101%
14 | COc1cc(C(=O)N2CCN(c3ccccc3)CC2)c2ccccc2n1 | 21.2% | 37.3% | 44.3% | 41.1% | 8.4% (active) | 62.3% | -7.75% (active) | 25.3% | 26% | -44.9% (active)
15 | O=[N+]([O-])c1c(Cl)ncnc1Cl | 111% | 100% | 125% | 104% | 93.2% | 85.7% | 97.3% | 92.8% | 109% | 113%
16 | CCOP(=O)(OCC)/C(=C\N1C(=O)CC(=O)NC1=S)C(=O)OC | 97.9% | 95.7% | 107% | 88% | 103% | 107% | 104% | 99.7% | 108% | 99.5%
17 | CCOC(=O)C(C#N)=C1CCN(C)CC1 | 94.3% | 111% | 107% | 104% | 111% | 97.9% | 105% | 101% | 110% | 108%
18 | O=C(c1cccc(C(=O)c2ccc3c4c(cccc24)C(=O)N(c2ccccc2)C3=O)c1)c1ccc2c3c(cccc13)C(=O)N(c1ccccc1)C2=O | 82.6% | 78.6% | 113% | 101% | 104% | 85.5% | 85% | 103% | 106% | 102%
19 | Cc1ccc(NCN2C(=O)c3ccccc3C2=O)c(C)n1 | 112% | 103% | 103% | 110% | 111% | 102% | 112% | 107% | 95.8% | 112%
20 | CCCCCCCCCCC(=O)CCCCCCCCCC | 102% | 103% | 109% | 92.3% | 102% | 148% | 96.7% | 98.4% | 99.1% | 107%
21 | Cc1cc(Nc2ccc3c(c2)OCO3)c2cc3c(cc2n1)OCO3 | 46% | 88% | 57.5% | 17.9% | 6.21% (active) | 10.4% | -21.1% (active) | 46.3% | 18.9% | -21.3% (active)
22 | Cc1ccc[n+](CCC(N)=O)c1 | 95.3% | 99.6% | 103% | 87.2% | 91.4% | 91.5% | 90.2% | 93.7% | 94.4% | 107%
23 | CC(C)(C)NCCC(O)c1cc(C(F)(F)F)nc2c(C(F)(F)F)cccc12 (stereo not given) | 95.5% | 75.2% | 76.2% | 68.3% | 44.4% | 40.2% | 76.2% | 57.5% | 80.3% | 97.7%
24 | CCCCc1ccc2nc(NC(=O)OC)[nH]c2c1 | 14.1% | 63.4% | 50.2% | 24.2% | 2.11% (active) | 60.7% | -9.52% (active) | 18.4% | 16.5% | -45.8% (active)
25 | COc1cc(OC)c2cc(C(=O)c3ccc(C#N)cc3)c(=O)oc2c1 | 96.9% | 92.2% | 92.3% | 88.6% | 107% | 107% | 93.1% | 99% | 84% | 117%
26 | O=C(O)c1cc(I)ccc1O | 103% | 99% | 95.7% | 100% | 108% | 121% | 111% | 93.3% | 107% | 127%
27 | Nc1nc(N)nc(N2CCCCC2)n1 | 107% | 103% | 94.4% | 104% | 103% | 96.6% | 100% | 104% | 102% | 108%
28 | ClCc1cccc2c(CCl)cccc12 | 61.5% | 74.9% | -4.83% (active) | 54.5% | 16.7% | 89.4% | 79.4% | 57.7% | -74.3% (active) | 77.9%
29 | CCN1CCCC(N2c3ccccc3Sc3ccccc32)C1 (stereo not given) | 103% | 113% | 86% | 104% | 104% | 74% | 94.9% | 103% | 87.7% | 96.6%
